Measurements published in PubChem BioAssay AID1259415 (National Center for Advancing Translational Sciences (NCATS), 2018).
In all, about 410,000 compounds went through this assay and about 18,000 (4.4%) were called active. Inconclusive results (about 7%) are left out. This excerpt belongs to a sample that is enriched for actives. Unmarked numbers belong to inactive results. Rule as the data show it: active = activity change below about -60%; inconclusive = no clear call, values can overlap the other calls; inactive = above about -39%.

test: qHTS Assay for inhibitors of the human cytomegalovirus (HCMV); conditions: HFF cells, HCMV-luciferase reporter, 72 h; at 57.5 µM; active compounds read low
How it was run: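 Luciferase read-out from HCMV-luciferase-infected HFFs (MOI 1 PFU/cell) 72 h post infection at 37C; compounds added after 16 h cell attachment; activity normalized between buffer-only basal and Salinomycin (10uM) inhibitor controls.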
% is scaled to controls: 0 for no effect and ±100 for the full control effect.

SMILES	activity change, negative = inhibition
COc1ccc(NC(=O)C2CCN(c3ccc(Sc4ccc(C)cc4)nn3)CC2)c(OC)c1	11.3%
CCOC(=O)N1CCN(Cc2nnc(-c3ccccc3Cl)o2)CC1	-96.5% (active)
CC(C)(C)c1cc(C(=O)N/N=C/c2ccc([N+](=O)[O-])s2)n[nH]1	-73.9% (active)
Cc1c(Cl)cccc1NC(=O)CSc1ccc(-c2cccnc2)nn1	-12.1%
COc1ccc(-c2cc(=O)oc3cc(OC(C)C(=O)NCC4CCC(C(=O)O)CC4)ccc23)cc1 (stereo unspecified)	5.3%
Cc1nc2ccccc2cc1OCc1ccc(F)cc1	-82.9% (active)
Cc1cc(C(=O)NNC(=O)CCC2CCCCC2)c(C)o1	-17%
CCOc1ccc(-c2nonc2NC(=O)c2oc3ccc(C)cc3c2C)cc1OCC	5.37%
CCOc1ccc(C(CCc2ccccc2)NC(=O)c2ccc(OC)c(OC)c2)cc1OCC (stereo unspecified)	37%
Cc1ccccc1CCNC(=O)C1CCN(c2nc3ccccc3nc2C(F)(F)F)CC1	-6.7%
c1ccc(Cc2nn3c(Cn4cnc5ccccc54)nnc3s2)cc1	-65.2% (active)
CCCCNC(=O)c1onc(CSc2cccc(OC)c2)c1C(=O)O	31.1%
CCOc1ccc(CCNC(=O)COC(=O)CCS(=O)(=O)c2ccc(C)cc2)cc1OCC	55.9%
O=C(CN1C(=O)COc2ccc(S(=O)(=O)N3CCCCCC3)cc21)N1CCN(c2cccc(C(F)(F)F)c2)CC1	-23.3%
Cc1ccc(S(=O)(=O)n2nc(-c3ccc(Cl)cc3)nc2NCc2ccccc2)cc1	8.1%
O=C(CSc1nn(-c2ccc(F)cc2)c(=S)s1)NC1CCS(=O)(=O)C1 (stereo unspecified)	-34.3%
O=C(CSc1nnnn1C1CCCC1)Nc1ccc2c(c1)OCCO2	15.2%
CCn1c(-c2cc(OC)ccc2OC)csc1=Nc1c(C)n(C)n(-c2ccccc2)c1=O	-25.8%
O=C(CN1C(=O)COc2ccc(S(=O)(=O)N3CCOCC3)cc21)N1CCN(c2cccc(Cl)c2)CC1	-4.92%
O=C(Cn1nc(Cc2cccnc2)c2ccccc2c1=O)NCC1CCCO1 (stereo unspecified)	-1.61%
COc1ccc(Cn2ccn(Cc3cccc(OC)c3)c(=O)c2=O)cc1	6.59%

SMILES	activity change, negative = inhibition
COc1ccc(OC)c(NC(=O)/C=C/c2ccc(C)o2)c1	33%
Cc1cc(=O)oc2cc(OCC3CC(c4ccccc4Cl)=NO3)ccc12 (stereo unspecified)	-90.9% (active)
O=C(CSc1cccc2cccnc12)N/N=C/c1cccnc1	-101% (active)
Cc1ccccc1CN1C[C@@H]2C[C@@H](c3cn(C)nc3-c3ccccc3)N3CCC[C@@]23C1=O	32.8%
Cn1c(=O)c2[nH]c(NCC3CCCO3)nc2n(-c2ccccc2)c1=O (stereo unspecified)	-3.27%
CCN(C(=O)Cn1cc(S(=O)(=O)N2CCN(c3ccccc3F)CC2)c2ccccc2c1=O)c1ccc(C)c(C)c1	3.86%
CCOc1ccccc1NC(=O)Cn1c(=O)n(Cc2ccccc2)c(=O)c2c(C)c(C(=O)N(C)C)sc21	-19.6%
O=C1CCCCN1CCCC(=O)N1CCCC(Nc2ccc(F)cc2)C1 (stereo unspecified)	4.92%
NC1=CC(=O)C(=O)c2cccnc21	-78.2% (active)
COc1cccc(N=C2SC(C(=O)Nc3cccc(Cl)c3)CC(=O)N2C)c1 (stereo unspecified)	-4.69%
CCc1ccc(C2C(C(=O)Nc3ccccc3)=C(C)Nc3c(C(=O)Nc4ccc(C)cc4)cnn32)cc1 (stereo unspecified)	-39.9%
Cc1ccccc1C(=O)Nc1cc(C)c(O)c(-c2nc3ccccc3o2)c1	-13.9%
CC(C)c1ccc(-c2noc(C3CCCN(S(C)(=O)=O)C3)n2)cc1 (stereo unspecified)	-15.2%
Fc1ccccc1OCCCCn1cncn1	-9.84%
O=S(=O)(Nc1ccc2nc(-c3cccc(Cl)c3)oc2c1)c1ccccc1	-36.4%
COc1cc2[nH]c(=S)n(CCN3CCCCC3C)c(=O)c2cc1OC (stereo unspecified)	-75.7% (active)
NC(=O)c1ccc(N2CCCC2)nc1	9.29%
CCOC(=O)[C@]12CCCC=C1N(Cc1ccc3c(c1)OCO3)C(=O)[C@H](CC(=O)NCc1cccs1)C2	6%
COc1ccccc1N1CCN(CCCNC(=O)c2cnn(-c3ccccc3Cl)c2C2CCN(C(=O)OC(C)(C)C)CC2)CC1	-12.2%
COc1ccc2c(c1)C(c1cccs1)=NNC(c1cccnc1)=N2	-22.6%
CCOc1ccccc1CNC(=O)C1CCCN(S(=O)(=O)c2ccc3c(ccn3C)c2)C1 (stereo unspecified)	-5.75%

SMILES	activity change, negative = inhibition
CCOc1ccccc1N(CC)C(=O)c1cc2ccc3cccnc3c2[nH]1	36.8%
Cc1nnc(N2CCC(C(=O)Nc3ccc(F)cc3)CC2)c2nn(-c3ccc(Cl)cc3)c(C)c12	-83.4% (active)
COc1cccc(NC(=O)c2csnn2)c1	24.9%
COc1ccc(C(=O)NCC(c2ccc(N(C)C)cc2)N2CCc3ccccc32)c(OC)c1 (stereo unspecified)	-18.8%
O=C(C[C@H]1CC[C@H]2[C@@H](COC[C@H](O)CN2C(=O)c2ccccn2)O1)N1CCN(c2ccccc2)CC1	-65.2% (active)
Cc1ccc2nsnc2c1S(=O)(=O)N1CCCC1C(=O)O (stereo unspecified)	-8.96%
CC[C@]12c3[nH]c4cc(CCC(=O)N(C)C)ccc4c3CCN1C(=O)[C@@H](CC(=O)NCCCN(C)C)C[C@@H]2C(=O)N1CCN(C(=O)c2ccco2)CC1	-18.4%
O=C(Nc1ccc2c(c1)OCO2)c1cc(-c2cccc(Cl)c2)on1	11.5%
Cc1c(NC(=O)c2cc(=O)c3ccccc3o2)c(=O)n(-c2ccccc2)n1C	2.18%
Cc1ccc(CCNC(=O)c2nnc(Cc3cccc(F)c3)o2)cc1	-16.3%
COc1ccc(OC)c(NC(=O)C2(C)CCN2C(=O)Cc2ccccc2)c1 (stereo unspecified)	-33.9%
O=C(CCSc1ccccc1)N1CCN(c2ccccc2F)CC1	72.3%
COc1cc(-c2cc3n(C)c(C)c(CCC(=O)Nc4ccc(F)cc4)c(=O)n3n2)cc(OC)c1OC	-22.9%
COc1ccccc1N1CCN(c2ncnc3onc(-c4ccc(F)cc4)c23)CC1	-11.8%
CC(=O)c1ccc(NC(=O)CSc2nc(-c3ccccc3F)nc3c2c(=O)n(C)c(=O)n3C)cc1	0.932%
CCC(=O)Nc1ccc2nc(SCC(=O)N3CCc4ccccc43)sc2c1	29.6%
CCOC(=O)CSc1ncc(-c2cccc(Cl)c2)cn1	23.7%
NC(=O)Nc1ccc(C(=O)OCC(=O)NC2CCCc3ccccc32)cc1 (stereo unspecified)	-25.3%
N/C(=N\OC(=O)N1c2ccccc2Sc2ccccc21)c1ccc(Br)cc1	-63.7% (active)
